Dyrk1A ADPGlo: rat Dyrk1A kinase inhibitors, primary screen, biochemical, single point, plate reader. inhibition, % at 12.5 µM. ADP-Glo luminescence, NFATc1 peptide. hit rate 0.43% among 310,000; in the data active = inhibition above about 50%;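 also: plate controls were vehicle with enzyme for no effect and no enzyme for full effect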
NPR1 activator: GC-A stimulated cGMP production enhancers – HEK293 GC-A cells, cGMP TR-FRET, EC30 ANP, primary screen; Atrial natriuretic peptide receptor 1 (Homo sapiens), P16066; hit rate 0.14% among 370,000; 0% at EC30 ANP, 100% saturating ANP; activation, % at 10 µM; in the data active = activation above about 40%
HSF1 activator: HSF-1 activators, primary screen, NIH3T3-HGL cells, MG132 stress, luminescence, single point; NIH3T3-HGL HSF-1 luciferase reporter, 8 h; 100% = twice DMSO control signal; hit rate 1.7% among 300,000; activation, % at 9 µM;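 active = mean replicate activation of at least 50% with a set share of replicates each reaching 50%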;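 also: 0% = median of the neutral control wells and 100% = twice that signal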
aDG glyco up: activators of alpha-DG glycosylation, primary screen, uHTS, Pro5-aDG cells, AlphaScreen; alpha-DG glycosylation AlphaScreen (IIH6); 0% Pro5, 100% B10-LARGE cell signal; activation, % at 10 µM; hit rate 0.22% among 360,000; AID 624168, 2012;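 active = activation of at least 8% versus controls, or a plate z-score of at least 8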;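 also: Pro5 are CHO cells carrying HIG-tagged alpha-DG that lacks glycosylation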
HSF1 inh: HSF1 inhibitors in luciferase reporter cells, primary screen, cell-based, NIH3T3, luminescence; NIH3T3-HGL HSE-luciferase, MG132-induced, luminescence 8 h; active compounds read low; activity change, negative = inhibition, % at 7.5 µM (by protocol); hit rate 0.77% among 300,000; AID 2098, 2009;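 active = more than half of replicate wells show activity change below -50%, luminescence cut by over half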;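 also: luciferase reports HSF-1 transcriptional activity via heat shock element; 0% = median of DMSO wells and -100% = zero luminescence signal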
NPR2 activator: human GC-B receptor activators, primary screen, HEK293 GC-B cells, cGMP TR-FRET, EC30 CNP; 0% at EC30 CNP, 100% saturating CNP; hit rate 0.11% among 370,000; Atrial natriuretic peptide receptor 2 (Homo sapiens), P20594; activation, % at 10 µM;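 active = activation at 10 µM reaching about 35% in either raw or pattern-adjusted values, limit read from the data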
Starred values were filed as active, the others as inactive; / = no result shown. A selection: hits, their analogues and other compounds. The true share with any hit is near 2.5%.

SMILES | Dyrk1A ADPGlo | NPR1 activator | HSF1 activator | aDG glyco up | HSF1 inh | NPR2 activator
CC(C)(C)n1nnnc1C(c1cccnc1)N1CCN(c2cccc(C(F)(F)F)c2)CC1 (stereo unspecified) | -7 | 0 | / | 1 | / | 5
CC(C)(C)NCC(O)COc1ccccc1C(=O)CCc1ccccc1 (stereo unspecified) | 6 | -11 | 10 | 2.5* | -3 | -9
Cc1c(NC(=O)CN2C(=O)NC3(CCCCC3C)C2=O)cccc1[N+](=O)[O-] (stereo unspecified) | 1 | 2 | / | 0 | / | 1
CC(=O)c1c(C)[nH]c(C(=O)CSc2nc3ccccc3c(=O)n2CCCN2CCOCC2)c1C | -2 | 0 | -11 | 0 | -5 | 4
Cc1c(C(=O)NCCc2ccccc2)oc2ccccc12 | 10 | 0 | 62* | 0 | 32 | 0
Cc1ccc(-c2cnc3cc(C)nn3c2)cc1 | 5 | -1 | 57* | 0 | 17 | -2
COC(=O)C1=C(C)NC(=S)NC1c1ccc(-c2cccc(Cl)c2)o1 (stereo unspecified) | 10 | 3 | 72* | 0 | 44 | 1
Cc1ccc(S(=O)(=O)N2CCCC(C(=O)Nc3c(C)n(C)n(-c4ccccc4)c3=O)C2)cc1C (stereo unspecified) | / | 2 | / | / | / | -2
O=C(CCCc1ccccc1)N1CCc2ccccc21 | -4 | 2 | 59* | 0 | 30 | 5
O=c1oc(-c2ccccc2)nc2sc3c(c12)CCC3 | -3 | -19 | -27 | 0 | -3 | -5
COc1ccc(S(=O)(=O)Nc2cc3c4c(oc3c3ccccc23)CCCC4=O)cc1 | 14 | -2 | 56* | 0 | 39 | -2
CC12CC(c3ccccc3O1)C(C(=O)NCc1ccccc1)C(=O)N2 (stereo unspecified) | 1 | 1 | -76 | 0 | -71* | 0
O=C(OCn1ncc(Cl)c(Cl)c1=O)c1ccc(F)cc1 | / | / | -94 | / | -94* | /
Cc1cc(C(=O)Nc2ccccc2[N+](=O)[O-])cs1 | -1 | 1 | 10 | 0 | 3 | -1
Cc1ccc(S(=O)(=O)N(C)c2ccccc2C(=O)Nc2ccc(F)cc2F)cc1 | -1 | -5 | -16 | 0 | -3 | 8
CCOc1cc(C2C(C#N)=C(N)Oc3n[nH]c(CC)c32)ccc1OCCN1CCOCC1 (stereo unspecified) | 1 | 0 | 12 | 0 | 1 | -1
CCC(CO)NCC#Cc1ccccc1 (stereo unspecified) | 1 | 3 | 62* | 0 | 32 | -1
COc1ccc(N=Cc2c(O)ccc3ccccc23)cc1 | 4 | -2 | -65 | 0 | -58* | -1
COc1ccc(NC(=O)C2C(=O)NC3(C)CC2c2ccccc2O3)cc1 (stereo unspecified) | -6 | 5 | 10 | 0 | -4 | 5
CC(C)n1cc(/C=C(\C#N)S(=O)(=O)c2ccccc2)c2ccccc21 | 0 | 37 | 13 | 0 | -3 | 51*
COc1ccc(CC(=O)Nc2ccc3c(c2)CCC3)cc1OC | 4 | 1 | -4 | 3 | -1 | -5
CC(C)NC(=O)NS(=O)(=O)c1cnccc1N1CCCCC1 | 1 | 2 | 51* | 0 | 27 | 2
COc1ccc(-c2cc(C(F)(F)F)nc(S(C)(=O)=O)n2)cc1 | 5 | 46* | 321* | 0 | 262 | 5
O=C(COc1ccc(Cl)cc1)NCCN1CCCCC1 | -7 | -2 | -64 | 1 | -55* | 0
CCOC(=O)C(=Cc1ccc(-n2ccnc2)cc1)C(=O)OCC | -7 | -4 | 128* | 2 | 72 | -3
SMILES | Dyrk1A ADPGlo | NPR1 activator | HSF1 activator | aDG glyco up | HSF1 inh | NPR2 activator
CCOC(=O)/C(C#N)=C/c1c[nH]c2ccccc12 | 10 | 1 | 38 | 0 | 38 | -4
O=C1CC(N2CCSCC2)C(=O)N1c1ccccc1 (stereo unspecified) | -7 | -1 | 2 | 0 | -5 | 1
O=C(Nc1ccc(-c2nc3ccccc3o2)cc1)c1ccc(N2CCOCC2)c([N+](=O)[O-])c1 | / | 4 | -1 | 0 | -8 | -3
CN(/C(=N\S(=O)(=O)c1ccccc1)c1ccccc1)c1ccc(O)cc1 | -3 | 13 | 59* | 0 | 12 | -2
CN(C)S(=O)(=O)N1CCN(c2ccnc3cc(Cl)ccc23)CC1 | 6 | / | 2 | 0 | -5 | /
CC(=O)Oc1ccc(OC(C)=O)c(SCCCCCCl)c1 | / | 1 | -96 | 0 | -96* | 3
Cc1ccc2c(COC(=O)c3ccccc3Cl)cc(=O)oc2c1 | 0 | 0 | 101* | 0 | 55 | -8
Cn1c(C(=O)Nc2ccc3c(c2)OCO3)cc2sccc21 | 8 | 1 | 66* | 0 | 31 | 1
N#CC(CO)(Cc1ccc(OC(F)F)cc1)c1nc2ccccc2[nH]1 (stereo unspecified) | -4 | 1 | 72* | 0 | 46 | -4
CCn1c(=O)c(C(=O)Nc2ccccc2F)c(O)c2ccccc21 | / | 4 | -82 | 0 | -78* | -6
Cc1ccc(Nc2c(-c3ccccc3O)nc3ncccn23)cc1 | 0 | 54* | -12 | 0 | 4 | 17
Cc1cc2cc(CCNC(=O)C(=O)c3c[nH]c4ccccc34)c(=O)[nH]c2cc1C | 2 | -10 | -65 | -1 | -63* | -6
CCCCN(C)CCNC(=S)Nc1ccc2nc(N3CCN(CC)CC3)cc(C)c2c1 | 17 | -5 | -3 | 1 | -4 | -11
Cc1ccc(CN(C(=O)Cc2cccs2)C(C(=O)NC2CCCC2)c2ccncc2)cc1 (stereo unspecified) | / | -26 | 16 | 0 | -1 | -15
Cc1nnc(N/N=C/c2ccccc2C(F)(F)F)n1N | -5 | -1 | 39 | 0 | 34 | -3
CCOC(=O)c1c(NC(=O)CSc2nnnn2-c2ccccc2OCC)sc2c1CC(C)(C)NC2(C)C | -5 | -14 | -3 | 0 | -3 | -5
CC(=O)OCCCNc1cc(Sc2ccc(C)cc2)c2nonc2c1[N+](=O)[O-] | -8 | 12 | -84 | 0 | -80* | 13
CCCCCCN1CCS(=O)(=O)N(Cc2ccc(Cl)cc2)C(C(=O)OC)C1 (stereo unspecified) | / | -1 | / | / | / | 0
O=C(CSc1c2c(nc3ccc(Cl)cc13)CCCC2)NCCCN1CCOCC1 | 28 | -5 | 68* | 1 | 41 | -2
O=C(N/N=C/c1ccc2nccnc2c1)c1ccccc1O | / | -5 | 7 | / | 3 | -7

Bioassay records from PubChem BioAssay.
